# Screens (PubChem BioAssay)
# Most compounds without a hit are left out; they make up all but 11% or so of the library.
# BAZ2B inh: inhibitors of human BAZ2B bromodomain. Q9UIF8. AlphaScreen BAZ2B-H3K14Ac peptide displacement. Potency, µM (series often up to 114 µM), for the others: top-dose activity change, negative = inhibition, actives largely listed as inhibitors. 4.4% of 360,000 active; note: % is set by controls: 0 for no effect and ±100 for the full control effect; nearly all actives have a fitted effect of over 60% in size
#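 Complex of BAZ2B and biotin-H3K14Ac (50 nM apiece) forms over 30 min at RT, then faces library compounds up to 110 uM for another 30 min; AlphaScreen beads added, 20 min dark incubation, luminescence read.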
# HP1b binding inh: inhibitors of HP1-beta chromodomain binding to methylated histone tails; AlphaScreen HP1-beta / biotin-H3K9me3 peptide binding; Potency, µM (highest dose often 114 µM), without a hit: at the top dose activity change, negative = inhibition, usual class: inhibitors; 0.56% of 390,000 active; note: nearly all actives have a fitted effect of over 70% in size
#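 Compound inhibition of the preformed complex between 50 nM HP1-beta and 50 nM biotinylated H3K9me3 peptide was read by AlphaScreen. Buffer was PBS pH 7.4 with 0.01% Tween-20. Incubations ran 30 min at room temperature, with 10 ug/mL donor/acceptor beads.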
# VDR inh: vitamin D3 receptor (human) inhibition | P11473 | VDR-SRC2-3 peptide fluorescence polarization, 2 h | Potency, µM, inactives show max response, negative = inhibition, most hits filed as inhibitors | 0.93% of 400,000 active | AID 504847; note: % is set by controls: 0 for no effect and ±100 for the full control effect
#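 Fluorescence polarization assay of small-molecule disruption of VDR binding to coregulator peptide SRC2-3. Compounds and controls pin-transferred, then read after 2 h incubation at ambient room temperature.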
# JMJD2A Tudor: JMJD2A Tudor domain (human) inhibition; AID 504339; AlphaScreen JMJD2A-Tudor / H3K4me3 peptide binding; Potency, µM (top dose mostly 114 µM), inactives show top-dose activity change, negative = inhibition, most hits filed as inhibitors; O75164; 4.4% of 390,000 active; note: % is set by controls: 0 for no effect and ±100 for the full control effect; nearly all actives have a fitted effect of over 50% in size
# PLK1 PBD block: PLK1 (human) polo-box domain binding inhibition; P53350; Plk1 PBD binding of FITC phosphopeptide, fluorescence polarization; Potency, µM, without a hit: max response, negative = inhibition, usual class: inhibitors; 2.8% of 360,000 active; AID 720504; note: series mostly up to about 57 µM; % is set by controls: 0 for no effect and ±100 for the full control effect; nearly all actives have a fitted effect of over 65% in size
# Target sequence (P53350 whole entry, looked up, the tested form may be a part): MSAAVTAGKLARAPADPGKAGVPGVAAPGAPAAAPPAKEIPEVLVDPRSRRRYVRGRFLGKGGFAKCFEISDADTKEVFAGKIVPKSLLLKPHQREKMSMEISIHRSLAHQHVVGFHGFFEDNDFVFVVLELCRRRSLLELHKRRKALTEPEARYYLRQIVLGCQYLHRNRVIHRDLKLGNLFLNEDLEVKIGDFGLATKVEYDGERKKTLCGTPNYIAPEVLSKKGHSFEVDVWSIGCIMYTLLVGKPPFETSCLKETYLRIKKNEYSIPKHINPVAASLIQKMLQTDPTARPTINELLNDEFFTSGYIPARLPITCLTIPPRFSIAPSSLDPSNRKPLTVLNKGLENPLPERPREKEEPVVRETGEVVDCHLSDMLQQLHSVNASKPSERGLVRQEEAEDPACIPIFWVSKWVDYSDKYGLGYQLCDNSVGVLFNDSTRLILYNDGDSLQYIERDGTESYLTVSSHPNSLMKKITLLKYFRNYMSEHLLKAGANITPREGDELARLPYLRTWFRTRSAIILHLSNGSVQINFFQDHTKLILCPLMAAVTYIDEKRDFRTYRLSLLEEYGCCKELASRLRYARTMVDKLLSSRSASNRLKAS
# G9a inh: inhibitors of human histone lysine methyltransferase G9a | AID 504332 | Potency, µM (doses to about 102 µM), inactives show top-dose activity, negative = inhibition, most hits filed as inhibitors | 8.8% of 350,000 active | G9a H3K9 monomethylation, AlphaScreen, 2 h; note: % is set by controls: 0 for no effect and ±100 for the full control effect; nearly all actives have a fitted effect of over 75% in size
#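 AlphaScreen detection with an anti-monomethyl H3K9 antibody quantified product after a 2 h room-temperature reaction containing 500 nM biotinylated H3K9 peptide, 20 µM SAM and 20 nM enzyme, which had been preincubated 15 min with compound.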
# Numbers without * were called inactive; u = inconclusive; x = not tested or not shown; [ ] = remark or other dose. Calls come from the whole dose curve; as a rule, active = well fitted curve in the direction sought with a large enough effect; inconclusive = small, poorly fitted or top-dose-only effect, or another doubt; inactive = no such curve, though single readings can be large; an effect the other way counts as inactive or inconclusive. Potency is the fitted concentration of half-maximal effect.
SMILES,BAZ2B inh,HP1b binding inh,VDR inh,JMJD2A Tudor,PLK1 PBD block,G9a inh
N#C/C(=C\c1cccs1)C(=O)NCc1ccccc1,3.1%,10.7%,44.7µM*,39.8µM*,3.36µM*,23.3%[59 µM]
Cc1cc(C(=O)OCC(=O)Nc2c(F)cccc2F)c(C)n1-c1ccccc1,u,u,u,20µM*,21.2µM*,-13.6%
Cc1c(Cc2ccccc2)sc(NC(=O)Cc2ccccc2)c1C(N)=O,x,-51.8%,u,-31.3%,10.6µM*,x
CCOC(=O)c1ccc(-n2c(-c3ccco3)nc3ccccc3c2=O)cc1,-27.7%,24.6%,-6.1%,-22.5%,-4.2%,-4.5%
CCCCNC(=O)c1cccc(NC(=O)c2nsc3ccccc23)c1,0.1%,13.7%[57 µM],5.6%,-11.4%,x,u
CCC1=NN(C(=O)C(=O)Nc2ccc(Br)cc2)C(O)(C(F)(F)F)C1 (configuration not stated),-24.2%,41.6%,-1.4%,-34.5%,3.3%,20.8%[59 µM]
Cn1nnnc1Sc1ncnc2scc(-c3cccc(Cl)c3)c12,x,x,x,-27.4%,x,x
CCN(CC)CCN(C(=O)c1cc2ccccc2cc1OC)c1nc2ccc(OC)cc2s1,u,-5.6%,-6.6%,u,3.1%,44.7µM*
COc1ccc(CNc2ncc(-c3cccc([N+](=O)[O-])c3)n2C)c(OC)c1OC,50.1µM*,u,-6.5%,25.1µM*,2.0%,31.6µM*
CN(CCOc1ccc(-c2ccn(S(=O)(=O)c3cccc4ccccc34)n2)cc1)c1ccccn1,2.3%,42.9%,10.6%,-22.2%,0.0%,-0.9%[59 µM]
COc1cccc(/C=C2\SC(N3CCCC(C)C3)=NC2=O)c1OC (configuration not stated),-17.2%,20.7%,-20.3%,-7.4%,u,70.8µM*
COc1cc(C2Nc3ccccc3NC3=C2C(=O)CC(C)(C)C3)cc(OC)c1OC(C)=O (configuration not stated),5.6%,25.5%,0.7%,-19.9%,-22.1%,50.1µM*
CCNc1cccc(S(=O)(=O)N2CCCN(S(=O)(=O)c3ccc4c(c3)OCCO4)CC2)c1,x,x,x,-22.0%,x,x
Cc1ccc2[nH]c(=O)c(NC(N)=S)nc2c1,1.8%,12.1%,5.8%,-24.6%,-3.9%,u
CC(=O)Nc1ccc(NC(=O)CCCSc2nc3ccccc3[nH]2)cc1,-17.3%,10.3%,31.6%,-5.0%,-17.8%,10.1%[12.7 µM]
COc1ccc(NC(=O)CCNS(=O)(=O)c2cccc3nonc23)cc1,7.3%,14.4%,2.5%,-12.0%,0.3%,-18.0%
O=S(=O)(Cc1ccccc1)Nc1ccccc1Br,1.7%,24.7%,1.6%,-2.0%,3.4%,-1.6%
CC[C@]1(c2ccccc2)NC(=O)NC1=O,x,x,-2.9%,x,x,x
COc1ccc(/C=C2/SC(=S)N(CCC(=O)O)C2=O)cc1,-5.9%,1.6%,-8.8%,-17.7%,-7.1%,-12.0%
C[C@@]12C(=O)Nc3ccc(F)cc3C(=O)N1[C@H]1c3cc(Cl)ccc3OC[C@@H]1[C@@H]2c1ccccc1,x,2.5%,0.6%,-31.9%,5.8%,x
CCC1=NN2C(=N)/C(=C\c3ccc(OCCOc4ccccc4)c(OC)c3)C(=O)N=C2S1,-4.3%,x,x,x,x,-73.3%
S=C(NCCCN1CCOCC1)Nc1ccc(-c2nc3ccccc3[nH]2)cc1,x,-13.4%,-15.3%,-18.6%,23.8µM*,31.6µM*
COc1cccc(-c2nnc(SCC(=O)OC(C)C)n2Cc2ccco2)c1,-4.4%,-12.6%,-12.5%,-29.5%[11.4 µM],26.7µM*,39.8µM*
CCNc1nc(Cl)nc(-c2cn(-c3ccccc3)c3ccccc23)n1,12.6%,41.0%,8.0%,-9.2%,-0.6%,70.8µM*
Cc1nc(SCC(=O)O)c2oc3ccccc3c2n1,4.8%,22.4%,-18.8%,-23.4%,-10.6%,56.2µM*
SMILES,BAZ2B inh,HP1b binding inh,VDR inh,JMJD2A Tudor,PLK1 PBD block,G9a inh
CC1Cc2ccccc2N1CC(=O)Nc1ccc(S(=O)(=O)N(C)C)cc1 (configuration not stated),u,28.5%,-9.6%,-22.1%,-6.9%,u
COc1ccc(/C(O)=C2/C(=O)C(=O)N(CCN(C)C)C2c2ccc(C)cc2)cc1Cl (configuration not stated),-5.7%,33.6%,-15.0%,-8.8%,-3.6%,89.1µM*
CCOC(=O)C1(Cc2cccc(F)c2)CCN(Cc2cnn(CC)c2)CC1,3.6%,26.4%,16.6%,4.5%[11.4 µM],-3.0%,10.8%
COc1ccccc1C(O)c1nccn1C (configuration not stated),-7.4%,13.2%,-14.8%,-22.7%,0.9%,u
Fc1ccc(CNc2ccccn2)cc1,5.2%,32.6%,-14.7%,8.8%,2.0%,x
CCn1c(-c2c(Cl)c(C)nn2C)n[nH]c1=S,-5.1%,-2.3%,-8.3%,20µM*,-5.8%,11.2µM*
C(=C\c1ccccc1)/CSc1nnc(-c2cnccn2)n1Cc1ccco1,-34.3%,6.1%,u,u,-19.4%,10µM*
Clc1cccc(-c2ccc(C=Nc3ccc(N4CCOCC4)cc3)o2)c1,31.6µM*,u,-16.9%,u,4.1%,3.16µM*
CC1=NOC2(C1)N(C)c1ccccc1C2(C)C (configuration not stated),17.8%,19.0%,3.3%,-16.7%,-7.3%,-9.6%[59 µM]
Cc1ccc(OCCNCC(O)COc2ccccc2)cc1 (configuration not stated),50.1µM*,-11.4%,13.1%,56.2µM*,1.2%,u
Cc1cc(C)nc(/N=C(\N)Nc2ccc(OCCC(C)C)cc2)n1,-34.0%,7.9%,9.4%,-27.3%,-3.7%,x
Cc1ccc(C(=O)NC(=S)NCc2ccco2)cc1,u,-13.7%,u,u,u,44.7µM*
O=C(Nc1ccccc1N1CCCCC1)c1cccc(Cl)c1,43.6%,127.8%,6.8%,102.1%,-3.2%,130.6%
C=C(C)C(=O)Nc1cccc(C2=NOC3(C2)C[C@H](C(N)=O)N(C(=O)c2ccccc2C(=O)c2ccccc2)C3)c1 (some centres not stated),10µM*,u,8.0%,7.94µM*,u,u
CCCCCCCCCCC/C=C\C/C=C\CCCC(=O)O,x,x,-0.9%,x,x,9.4%[59 µM]
